Experimental data from PubChem BioAssay.
Several values for one entry are separate records, joined by “and”; a condition that tells them apart may be missing. Equal entries are not always repeated. Activity calls are given as the source filed them. Unless noted, no stated cut-off is given here; in the data, active means inhibition above about 80%; inactive means the rest.

Assays:
[1] = LFS_MB_P medulloblastoma growth inhibition, cell-based, chromothripsis tumors, cisplatin or BGB combos (AID 1671449); conditions: LFS_MB_P medulloblastoma cells;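 further: cells exposed for 96 hours; 0% = vehicle DMSO and 100% = killing by high DMSO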
[2] = HDN33 neuroblastoma growth inhibition, cell-based, chromothripsis tumors, cisplatin or BGB combos (AID 1671450); conditions: HDN33 neuroblastoma cells, stronger effect = higher value;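 further: cells exposed to compound for four days; 0% = vehicle DMSO and 100% = cell killing by high DMSO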
[3] = ICB984 medulloblastoma cell growth inhibition, synergistic combos for chromothripsis tumors, cisplatin or BGB combos (AID 1671451; call rule not given here;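 further: cells exposed for 96 hours before readout; 0% = vehicle DMSO and 100% = killing by high DMSO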); conditions: ICB984 medulloblastoma cells, drug combinations, stronger effect = higher value
[4] = LFS_MB_1R medulloblastoma cell growth inhibition, synergistic combos for chromothripsis tumors, cisplatin or BGB combos (AID 1671452); conditions: LFS_MB_1R medulloblastoma cells, stronger effect = higher value;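 further: cells exposed for 96 hours before readout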
[5] = HTB85 osteosarcoma cell growth inhibition, synergistic combos for chromothripsis tumors, BGB or cisplatin IC20 combos (AID 1671453); conditions: HTB85 osteosarcoma cells, drug combinations, stronger effect = higher value;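 further: cells exposed for 96 hours before readout; 0% = vehicle DMSO and 100% = high DMSO killing control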
[6] = CRL2098 osteosarcoma cell growth inhibition, synergistic combos for chromothripsis tumors, BGB or cisplatin IC20 combos (AID 1671454); conditions: CRL2098 osteosarcoma cells, drug combinations, stronger effect = higher value;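 further: cells exposed for 96 h before readout; 0% = vehicle DMSO and 100% = killing by high DMSO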
[7] = HD-MB03 medulloblastoma cell growth inhibition, synergistic combos for chromothripsis tumors, BGB or cisplatin IC20 combos (AID 1671455; in the data active means inhibition above about 83%;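 further: 0% = vehicle DMSO and 100% = high DMSO as cytotoxic control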); conditions: HD-MB03 medulloblastoma cells, stronger effect = higher value
[8] = UWB1.289 ovarian carcinoma cell growth inhibition, synergistic combos for chromothripsis tumors, BGB or cisplatin combos (AID 1671456); conditions: UWB1.289 ovarian carcinoma cells, stronger effect = higher value;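 further: cells exposed to compound for four days; 0% = vehicle DMSO and 100% = killing by high DMSO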
[9] = LFS_MB_2R medulloblastoma cell growth inhibition, synergistic combos for chromothripsis tumors, cisplatin combos (AID 1671457); conditions: LFS_MB_2R medulloblastoma cells, stronger effect = higher value;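 further: cells exposed to compound for four days before readout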
[10] = MDA-MB-436 breast carcinoma cell growth inhibition, synergistic combos for chromothripsis tumors, BGB or cisplatin combos (AID 1671458; call rule not given here;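 further: cells exposed for 96 hours; 0% = vehicle DMSO and 100% = killing by high DMSO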); conditions: MDA-MB-436 breast carcinoma growth inhibition, drug combinations, stronger effect = higher value
[11] = UWB1.289_BRCA1 ovarian cancer growth, cell-based, BGB or cisplatin combinations (AID 1671459); conditions: UWB1.289 BRCA1 ovarian carcinoma, drug combinations, stronger effect = higher value
[12] = human astrocyte viability loss, single and combined drugs, cytotoxicity control for chromothriptic childhood tumor combination screen, cell-based, BGB or cisplatin IC20 combos (AID 1671460); conditions: Human astrocytes, drug combinations, stronger effect = higher value;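 further: cells exposed to compounds for 96 hours before viability readout; 0% = vehicle and 100% = killing control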
[13] = growth inhibition of BT084 medulloblastoma cells, cell-based, ICGC_MB145, cisplatin and BGB IC40 combos (AID 1671461); conditions: drug combinations, stronger effect = higher value;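 further: cells exposed to drugs for 96 hours; 0% = vehicle DMSO and 100% = high DMSO full killing control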
[14] = growth inhibition of RCMB18 medulloblastoma cells, cell-based, cisplatin and BGB IC40 combos (AID 1671462); conditions: stronger effect = higher value;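 further: cells exposed to compound for four days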
[15] = growth inhibition of CRL1545 osteosarcoma cells, cell-based, cisplatin and BGB IC20 combos (AID 1671464); conditions: stronger effect = higher value;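 further: cells exposed to compound for 96 hours before readout; 0% = vehicle DMSO and 100% = high DMSO killing control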
[16] = at 0.5 µM, stronger effect = higher value
[17] = measured here: combination with BGB IC20, at 0.005 µM
[18] = measured here: combination with BGB IC40, at 0.005 µM
[19] = measured here: combination with BGB IC40, at 0.05 µM
[20] = measured here: combination with cisplatin, at 0.5 µM, stronger effect = higher value
[21] = measured here: combination with cisplatin, at 5 µM, stronger effect = higher value
[22] = measured here: with BGB IC20 combination, at 0.5 µM
[23] = measured here: with cisplatin IC20 combination, at 0.5 µM
[24] = measured here: 5 uM single agent, at 5 µM
[25] = measured here: combination with cisplatin, at 0.5 µM
[26] = measured here: combination with cisplatin, at 5 µM
[27] = measured here: with BGB IC20, at 0.5 µM
[28] = measured here: with BGB IC20, at 5 µM
[29] = measured here: with cisplatin IC20, at 0.5 µM
[30] = measured here: with cisplatin IC20, at 5 µM
[31] = measured here: combination with BGB at IC20, at 0.5 µM
[32] = measured here: combination with cisplatin at IC20, at 0.5 µM
[33] = measured here: combo with BGB at IC20, at 0.5 µM
[34] = measured here: combo with cisplatin at IC20, at 0.5 µM
[35] = measured here: inhibition with BGB combination, at 0.05 µM
[36] = measured here: inhibition with cisplatin combination, at 0.05 µM
[37] = measured here: BGB combination, at 0.5 µM
[38] = measured here: BGB combination, at 5 µM
[39] = measured here: cisplatin combination, at 0.5 µM
[40] = measured here: cisplatin combination, at 5 µM
[41] = BGB combination, concentration series, at 5 µM
[42] = cisplatin combination, concentration series, at 5 µM
[43] = measured here: combo with BGB IC20, at 0.5 µM
[44] = measured here: combo with cisplatin IC20, at 0.5 µM
[45] = cisplatin combination, at 0.5 µM
[46] = measured here: BGB IC40 combination 0.05 uM, at 0.05 µM
[47] = measured here: BGB IC40 combination, at 0.05 µM

## CNc1cc(-c2cccc(Cl)c2Cl)nc(N)n1
[1]; [16]
  inhibition: -8.18% (inactive) and -26.7% (inactive)
[1]; [17]
  inhibition: 12.7% and 6.36%
[1]; [18]
  inhibition: -26.9% and -34.5%
[1]; [19]
  inhibition: -17.6% and -7.49%
[1]; [20]
  inhibition: -22.4% and -20%
[1]; [21]
  inhibition: -7.76% and -6.35%
[2]; BGB combo, at 5 µM
  inhibition: 48.2% and 55.5%
[2]; at 0.5 µM
  inhibition: -17.8% (inactive) and -6.13% (inactive)
[2]; cisplatin combo, at 5 µM
  inhibition: 48.9% and 48.7%
[2]; [22]
  inhibition: -27.7% and -11%
[2]; [23]
  inhibition: -24.8% and -0.815%
[2]; single agent, at 5 µM
  inhibition: 76.2% and 85.6%
[3]; BGB IC20 combo, at 0.005 µM
  inhibition: -21.8% and -29.5%
[3]; BGB IC40 combo, at 0.005 µM
  inhibition: -56.1% and -31.8%
[3]; BGB IC40 combo, at 0.05 µM
  inhibition: -22.7% and -34.1%
[3]; at 0.5 µM
  inhibition: -44.2% (inactive) and -25.3% (inactive)
[3]; cisplatin combo, at 0.05 µM
  inhibition: -27.5% and -41.1%
[3]; cisplatin combo, at 0.5 µM
  inhibition: -72.1% and -45.6%
[3]; cisplatin combo, at 5 µM
  inhibition: -47.7% and -22.7%
[3]; [24]
  inhibition: -10.2% and -10.7%
[4]; at 0.5 µM
  inhibition: -34.6% (inactive) and -4.83% (inactive)
[4]; [19]
  inhibition: -68.3% and -4.85%
[4]; [25]
  inhibition: -61.7% and -26.6%
[4]; [26]
  inhibition: -37.7% and -6.6%
[5]; at 0.5 µM
  inhibition: -10% (inactive) and -11.4% (inactive)
[5]; [27]
  inhibition: -16.2% and -6.99%
[5]; [28]
  inhibition: 35.9% and 44.4%
[5]; [29]
  inhibition: -19.3% and -24.6%
[5]; [30]
  inhibition: 46.5% and 52.3%
[5]; single agent, at 5 µM
  inhibition: 86.8% and 87.8%
[6]; at 0.5 µM
  inhibition: -44.3% (inactive) and -58.9% (inactive)
[6]; [31]
  inhibition: -56.3% and -39.2%
[6]; [32]
  inhibition: -66.3% and -96.2%
[7]; at 0.5 µM
  inhibition: 7.62% (inactive) and 7.36% (inactive)
[7]; [33]
  inhibition: 6.39% and 25.3%
[7]; [34]
  inhibition: 10.3% and -5.76%
[8]; at 0.5 µM
  inhibition: -17.7% (inactive) and -11.8% (inactive)
[8]; [35]
  inhibition: -38.9% and -10.5%
[8]; [36]
  inhibition: -22.8% and -21.6%
[9]; at 0.5 µM
  inhibition: -20.6% (inactive) and -7.54% (inactive)
[9]; [25]
  inhibition: -10.7% and -19.4%
[9]; [26]
  inhibition: -1.17% and -0.403%
[10]; at 0.5 µM
  inhibition: -4.77% (inactive) and 5.99% (inactive)
[10]; [37]
  inhibition: -12.3% and -2.46%
[10]; [38]
  inhibition: 12% and 36.8%
[10]; [39]
  inhibition: -5.91% and 6.1%
[10]; [40]
  inhibition: 53.8% and 59%
[11]; [41]
  inhibition: 25.6% and 35%
[11]; at 0.5 µM
  inhibition: -10.5% (inactive) and -13.3% (inactive)
[11]; [42]
  inhibition: 31% and 30.9%
[12]; at 0.5 µM
  inhibition: -0.46% (inactive) and -4.98% (inactive)
[12]; [43]
  inhibition: -4.03% and -6.91%
[12]; [44]
  inhibition: 5.16% and -6.91%
[13]; at 0.5 µM
  inhibition: -12.1% (inactive) and 5.54% (inactive)
[13]; [45]
  inhibition: -10.6% and -1.11%
[13]; cisplatin combination, at 5 µM
  inhibition: 8.87% and -169%
[13]; [46]
  inhibition: 37% and -7.52%
[13]; single agent, at 5 µM
  inhibition: 37.7% and 19.1%
[14]; at 0.5 µM
  inhibition: -17.1% (inactive) and -8.27% (inactive)
[14]; cisplatin combo, at 5 µM
  inhibition: -4.48% and -9.87%
[14]; [47]
  inhibition: -4.59% and 4.5%
[14]; [25]
  inhibition: -16.3% and -34.1%
[14]; single agent, at 5 µM
  inhibition: -7.05% and 22%
[15]; at 0.5 µM
  inhibition: -60.9% (inactive) and -11.4% (inactive)
[15]; [22]
  inhibition: -68.8% and -40.3%
[15]; [23]
  inhibition: -56.9% and 1.42%
[15]; single agent, at 0.05 µM
  inhibition: -40.9% and -9.94%
[15]; single agent, at 5 µM
  inhibition: 58.9% and 60.8%

## N#Cc1ccc(OC2CCC(NC(=O)CCSc3nc4ccccc4c(=O)[nH]3)CC2)cc1 (stereo unspecified)
[1]; [16]
  inhibition: -11.7% (inactive)
[1]; [17]
  inhibition: -15.6%
[1]; [18]
  inhibition: -25.5%
[1]; [19]
  inhibition: -19.3%
[1]; [20]
  inhibition: -29.6%
[1]; [21]
  inhibition: -57.3%
[2]; BGB combo, at 5 µM
  inhibition: 8.7%
[2]; at 0.5 µM
  inhibition: 15.1% (inactive)
[2]; cisplatin combo, at 5 µM
  inhibition: 37.4%
[2]; [22]
  inhibition: 12.5%
[2]; [23]
  inhibition: 15.6%
[2]; single agent, at 5 µM
  inhibition: 35.9%
[3]; BGB IC20 combo, at 0.005 µM
  inhibition: -4.21%
[3]; BGB IC40 combo, at 0.005 µM
  inhibition: -8.75%
[3]; BGB IC40 combo, at 0.05 µM
  inhibition: 7.9%
[3]; at 0.5 µM
  inhibition: -30.9% (inactive)
[3]; cisplatin combo, at 0.05 µM
  inhibition: 4.58%
[3]; cisplatin combo, at 0.5 µM
  inhibition: -24.9%
[3]; cisplatin combo, at 5 µM
  inhibition: -26.6%
[3]; [24]
  inhibition: 2.34%
[4]; at 0.5 µM
  inhibition: -15.5% (inactive)
[4]; [19]
  inhibition: -12.5%
[4]; [25]
  inhibition: -1.66%
[4]; [26]
  inhibition: -48.1%
[5]; at 0.5 µM
  inhibition: 8.65% (inactive)
[5]; [27]
  inhibition: 1.42%
[5]; [28]
  inhibition: -9.23%
[5]; [29]
  inhibition: 9.73%
[5]; [30]
  inhibition: -13.4%
[5]; single agent, at 5 µM
  inhibition: 12.3%
[6]; at 0.5 µM
  inhibition: -13.9% (inactive)
[6]; [31]
  inhibition: 25.6%
[6]; [32]
  inhibition: -58.5%
[7]; at 0.5 µM
  inhibition: 5.55% (inactive)
[7]; [33]
  inhibition: 2.46%
[7]; [34]
  inhibition: 7.46%
[8]; at 0.5 µM
  inhibition: 13.3% (inactive)
[8]; [35]
  inhibition: -10.8%
[8]; [36]
  inhibition: 9.73%
[9]; at 0.5 µM
  inhibition: -13.3% (inactive)
[9]; [25]
  inhibition: -14.4%
[9]; [26]
  inhibition: -3.9%
[10]; at 0.5 µM
  inhibition: 3.61% (inactive)
[10]; [37]
  inhibition: -7.72%
[10]; [38]
  inhibition: -9.87%
[10]; [39]
  inhibition: 1.31%
[10]; [40]
  inhibition: 0.512%
[11]; [41]
  inhibition: 24.2%
[11]; at 0.5 µM
  inhibition: 9.54% (inactive)
[11]; [42]
  inhibition: -12.4%
[12]; at 0.5 µM
  inhibition: 37.4% (inactive)
[12]; [43]
  inhibition: 26.2%
[12]; [44]
  inhibition: 40.6%
[13]; at 0.5 µM
  inhibition: 0.647% (inactive)
[13]; [45]
  inhibition: -17.2%
[13]; cisplatin combination, at 5 µM
  inhibition: -3.13%
[13]; [46]
  inhibition: -41.1%
[13]; single agent, at 5 µM
  inhibition: -16.5%
[14]; at 0.5 µM
  inhibition: 7.33% (inactive)
[14]; cisplatin combo, at 5 µM
  inhibition: -24.6%
[14]; [47]
  inhibition: -11.2%
[14]; [25]
  inhibition: 27.6%
[14]; single agent, at 5 µM
  inhibition: -12.9%
[15]; at 0.5 µM
  inhibition: -30% (inactive)
[15]; [22]
  inhibition: -19.6%
[15]; [23]
  inhibition: -37.4%
[15]; single agent, at 0.05 µM
  inhibition: 34.4%
[15]; single agent, at 5 µM
  inhibition: 4.49%
